# Measurements: the supplement of paper PMC6897291
# Structures can show the parent of a compound that is named as a salt.
# Tested on: U-2932
# Assay: growth inhibition by drug alone (1 - RLU/untreated control) (fraction); higher = stronger inhibition
# Conditions: 10 nM; time (day): 6; 177Lu-lilotomab satetraxetan 0 ug/ml
# Method in brief: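 Compound doses on the pre-printed Selleck Cambridge Cancer Compound library plates were 10/100 nM for RIVA cells and 10/1,000 nM for U-2932 cells, seeded at 3,000 cells/well. Before seeding, cells were washed after 18 h with or without a radiolabelled anti-CD37 antibody conjugate (~600 MBq/mg; 0.5 µg/ml RIVA, 1 µg/ml U-2932). Growth inhibition was derived from RealTime-Glo luminescence relative to untreated no-drug control wells. Readings were taken daily starting on day 3, each after 1 h at 37°C, and each well's RLU was divided by the mean of 48 such wells per plate and subtracted from 1.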
row,Structure (SMILES),growth inhibition by drug alone
1,COc1ccc(S(=O)(=O)Nc2cccnc2Nc2ccc(O)cc2)cc1,0.0329
2,C[C@]12CCC(=O)C=C1CC[C@@H]1[C@@H]2[C@@H](O)C[C@@]2(C)[C@H]1CC[C@]2(O)C(=O)CO [Hydrocortisone (Cortisol)],-0.0358
3,COc1cc(OC2CCN(C)CC2)ccc1Nc1ncc2c(n1)n(C1CCCC1)c(=O)n2C,-0.034
4,Nc1nc(F)nc2c1ncn2[C@@H]1O[C@H](CO)[C@@H](O)[C@@H]1O [Fludarabine (Fludara)],-0.129
5,Nc1nc(Nc2ccc(S(N)(=O)=O)cc2)nn1C(=O)c1c(F)cccc1F,-0.028
6,Nc1ncn([C@@H]2O[C@H](CO)[C@@H](O)[C@H]2O)c(=O)n1 [Azacitidine (Vidaza)],-0.0507
7,COc1cc2nccc(Oc3ccc(NC(=O)NC4CC4)c(Cl)c3)c2cc1C(N)=O [E7080 (Lenvatinib)],0.0583
8,Nc1ccn([C@@H]2O[C@H](CO)[C@@H](O)[C@@H]2O)c(=O)n1 [Cytarabine],-0.0808
9,Nc1cccc2c1C(=O)N(C1CCC(=O)NC1=O)C2=O (stereo not drawn) [Pomalidomide],-0.183
10,CN(C)c1nc(N(C)C)nc(N(C)C)n1 [Altretamine (Hexalen)],-0.058
11,Cc1[nH]c(/C=C2\C(=O)Nc3ccc(S(=O)(=O)N(C)c4cccc(Cl)c4)cc32)c(C)c1C(=O)N1CCN(C)CC1,-0.198
12,O=C(O[C@@H]1Cc2c(O)cc(O)cc2O[C@@H]1c1cc(O)c(O)c(O)c1)c1cc(O)c(O)c(O)c1 [(-)-Epigallocatechin gallate],-0.234
13,CCc1c2c(nc3ccc(OC(=O)N4CCC(N5CCCCC5)CC4)cc13)-c1cc3c(c(=O)n1C2)COC(=O)[C@]3(O)CC [Irinotecan HCl Trihydrate (Campto)],-0.0905
14,S=C(NCc1ccc2c(c1)OCO2)N1CCN(c2ncnc3c2oc2ccccc23)CC1 [Amuvatinib (MP-470)],-0.0914
15,COc1ccc2c3n(c(=NC(=O)c4cccnc4)nc2c1OC)CCN3,-0.132
16,C#Cc1cccc(Nc2ncnc3cc(OCCOC)c(OCCOC)cc23)c1 [Erlotinib HCl],0.0458
17,Cc1ccc(-c2cc(C(F)(F)F)nn2-c2ccc(S(N)(=O)=O)cc2)cc1 [Celecoxib],0.0336
18,N#CC[C@H](C1CCCC1)n1cc(-c2ncnc3[nH]ccc23)cn1,-0.139
19,CCc1cncnc1N1CCN(Cc2nc3ccc(C(F)(F)F)cc3[nH]2)CC1,-0.108

row,Structure (SMILES),growth inhibition by drug alone
1,CCN(CC)C(=S)SSC(=S)N(CC)CC [Disulfiram (Antabuse)],-0.236
2,CC(C)[C@H](C(=O)Nc1ccc(C(=O)NO)cc1)c1ccccc1,-0.000531
3,CC(=O)O[C@]1(C(C)=O)CC[C@H]2[C@@H]3C=C(C)C4=CC(=O)CC[C@]4(C)[C@H]3CC[C@@]21C [Megestrol Acetate],0.00317
4,COc1cc2ncnc(Nc3cccc(Br)c3)c2cc1OC,-0.213
5,N#Cc1ccc(C(c2ccc(C#N)cc2)n2cncn2)cc1 [Letrozole],0.00419
6,CC(=O)c1c(C)c2cnc(Nc3ccc(N4CCNCC4)cn3)nc2n(C2CCCC2)c1=O,-0.186
7,COc1cccc2c1C(=O)c1c(O)c3c(c(O)c1C2=O)C[C@@](O)(C(=O)CO)C[C@@H]3O[C@H]1C[C@H](N)[C@H](O)[C@H](C)O1 [Doxorubicin (Adriamycin)],0.433
8,CC(C)(C)c1[nH]cnc1/C=c1\[nH]c(=O)/c(=C/c2ccccc2)[nH]c1=O [NPI-2358 (Plinabulin)],-0.0221
9,COc1cc(Nc2ncc3c(n2)-c2ccc(Cl)cc2C(c2c(F)cccc2OC)=NC3)ccc1C(=O)O [MLN8237 (Alisertib)],-0.269
10,O=c1[nH]cc(F)c(=O)[nH]1 [Adrucil (Fluorouracil)],-0.211
11,CC(C)c1ccc(Cn2ccc3c4c(N)nc(NC5CC5)nc4ccc32)cc1,0.0356
12,CC/C(=C(\c1ccccc1)c1ccc(OCCN(C)C)cc1)c1ccccc1 [Tamoxifen Citrate (Nolvadex)],-0.0576
13,Cn1cc(C2=C(c3ccc(Cl)cc3Cl)C(=O)NC2=O)c2ccccc21,-0.0764
14,c1ccc(-c2nn3c(c2-c2ccnc4cc(OCCN5CCOCC5)ccc24)CCC3)nc1,-0.126
15,O=C(NCCS(=O)(=O)c1ccc(C(F)(F)F)cn1)c1ccc(Cl)cc1,-0.101
16,Cc1ccc(S(=O)(=O)C=CC#N)cc1,-0.041
17,CCC1=C[C@@H]2CN(C1)Cc1c([nH]c3ccccc13)[C@@](C(=O)OC)(c1cc3c(cc1OC)N(C)[C@H]1[C@@](O)(C(=O)OC)[C@H](OC(C)=O)[C@]4(CC)C=CCN5CC[C@]31[C@@H]54)C2 [Vinorelbine (Navelbine)],0.614
18,Cc1cc(Nc2cc(N3CCN(C)CC3)nc(/C=C/c3ccccc3)n2)n[nH]1,-0.0133
19,CN(N=O)C(=O)N[C@@H](C=O)[C@@H](O)[C@H](O)[C@H](O)CO [Streptozotocin (Zanosar)],0.111
